Each structure is given as a SMILES string. Several values for one entry are separate records, joined by “and”; a condition that tells them apart may be missing. Identical values can stand only once. Inconclusive results are not listed. Entries that show only a call come without a potency. Some compounds were tested as several samples or in several runs, with calls that do not always agree. Activity calls are given as the source filed them. The call rests on the fitted dose curve; in most records, active means well fitted curve in the direction sought with a large enough effect in the repeat runs; inconclusive means weak or mixed curves; inactive means no such curve, though single readings can be large; an effect the other way counts as inactive or inconclusive.

Experiment [1] deals with Voltage-gated inwardly rectifying potassium channel KCNH2 (Homo sapiens) (UniProt Q12809). In words: Human Ether-a-go-go-Related Gene (hERG) channel small molecule antagonists: fluorescence cell-based qHTS assay (AID 1671200).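 Further: hERG-expressing U2OS cells given a thallium stimulus after FluxOR II dye loading; series mostly up to about 77 µM.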 The gist of the method:
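Measured: Tl+ flux via fluorescence (480/540 nm) in hERG-expressing U2OS cells after 1 h dye loading at room temperature.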

Experiment [2] concerns the target Cytochrome P450 3A4 (Homo sapiens) (UniProt P08684). In words: Cytochrome P450 Family 3 Subfamily A Member 4 (CYP3A4) small molecule antagonists: luciferase reporter qHTS assay (AID 1671201). Further: potency means the concentration at half of the fitted maximal effect. Summed up:
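Setup: enzyme-substrate mix, compound pin transfer, 10 min RT. Reaction: NADPH regeneration solution, 1 h RT. Readout: detection reagent stops turnover, luminescence measured after 20 min, expressed in relative luminescence units.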
Further: nearly all actives have a fitted effect of over 50% in size.

Voltage-gated inwardly rectifying potassium channel KCNH2 (Homo sapiens), sequence (Q12809 whole entry, looked up): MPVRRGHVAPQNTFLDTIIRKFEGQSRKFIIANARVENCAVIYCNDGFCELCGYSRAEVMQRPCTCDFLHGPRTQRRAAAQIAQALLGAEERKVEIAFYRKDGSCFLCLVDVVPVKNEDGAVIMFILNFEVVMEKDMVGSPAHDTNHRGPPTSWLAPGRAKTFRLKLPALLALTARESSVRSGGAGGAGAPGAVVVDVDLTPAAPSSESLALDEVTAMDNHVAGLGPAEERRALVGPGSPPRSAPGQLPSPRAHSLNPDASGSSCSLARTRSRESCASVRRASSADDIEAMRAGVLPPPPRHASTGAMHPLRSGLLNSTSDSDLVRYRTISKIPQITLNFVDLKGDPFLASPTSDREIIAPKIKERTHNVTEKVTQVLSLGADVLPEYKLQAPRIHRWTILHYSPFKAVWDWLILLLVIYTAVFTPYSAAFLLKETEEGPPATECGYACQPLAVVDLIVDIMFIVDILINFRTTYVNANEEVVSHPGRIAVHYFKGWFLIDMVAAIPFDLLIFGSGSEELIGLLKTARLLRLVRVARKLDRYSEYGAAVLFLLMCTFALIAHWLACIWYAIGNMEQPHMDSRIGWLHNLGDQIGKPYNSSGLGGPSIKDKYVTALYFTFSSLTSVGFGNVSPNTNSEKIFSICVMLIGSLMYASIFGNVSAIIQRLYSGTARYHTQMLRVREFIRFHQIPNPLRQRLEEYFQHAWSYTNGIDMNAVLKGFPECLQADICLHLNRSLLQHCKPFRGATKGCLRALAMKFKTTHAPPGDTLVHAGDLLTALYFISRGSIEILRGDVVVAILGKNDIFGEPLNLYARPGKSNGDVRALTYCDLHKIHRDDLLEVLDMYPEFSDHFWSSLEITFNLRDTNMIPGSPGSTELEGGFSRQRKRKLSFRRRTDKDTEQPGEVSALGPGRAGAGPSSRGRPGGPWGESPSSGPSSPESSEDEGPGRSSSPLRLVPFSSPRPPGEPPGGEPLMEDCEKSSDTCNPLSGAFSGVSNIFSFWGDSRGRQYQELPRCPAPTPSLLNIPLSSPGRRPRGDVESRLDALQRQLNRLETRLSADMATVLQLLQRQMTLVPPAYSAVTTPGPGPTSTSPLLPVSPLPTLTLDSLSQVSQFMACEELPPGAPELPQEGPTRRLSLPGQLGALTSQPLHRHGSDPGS
Cytochrome P450 3A4 (Homo sapiens), sequence (P08684 whole entry, looked up): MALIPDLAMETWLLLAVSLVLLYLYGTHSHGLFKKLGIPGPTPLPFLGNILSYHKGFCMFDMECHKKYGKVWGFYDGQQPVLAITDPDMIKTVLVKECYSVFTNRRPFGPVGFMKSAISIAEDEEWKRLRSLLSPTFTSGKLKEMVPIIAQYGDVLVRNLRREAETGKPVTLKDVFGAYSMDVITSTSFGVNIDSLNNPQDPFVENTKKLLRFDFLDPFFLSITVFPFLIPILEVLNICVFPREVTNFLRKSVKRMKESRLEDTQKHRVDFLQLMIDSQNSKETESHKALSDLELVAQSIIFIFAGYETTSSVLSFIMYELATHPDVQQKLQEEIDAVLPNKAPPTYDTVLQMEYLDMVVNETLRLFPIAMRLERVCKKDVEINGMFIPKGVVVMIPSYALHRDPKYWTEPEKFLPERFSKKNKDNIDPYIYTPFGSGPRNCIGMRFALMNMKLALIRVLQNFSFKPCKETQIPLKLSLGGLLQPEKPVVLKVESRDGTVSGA

`Cc1occc(=O)c1O`: the outcome in experiment [1] was inactive. Further, the Potency entry in experiment [2] is “inactive”.

Regarding `COc1ccc(Nc2ccccc2)c(C)c1`, the result in experiment [1] was inactive. In addition, the Potency entry in experiment [2] is “inactive”.

`CCCCC(CC)COC(=O)CS` (stereo unspecified): the outcome in experiment [1] was inactive. Also, in experiment [2], the Potency was 40.4 µM (active).

Turning to `O=c1[nH]c(=O)n([C@H]2CCCO2)cc1F`, the call in experiment [1] was inactive. Besides, the Potency result in experiment [2] is “inactive”.

As to `CCCCCCCCCCCCOCCO`, the outcome in experiment [1] was inactive. Besides, the Potency result in experiment [2] was “inactive”.

As to `O=[N+]([O-])c1ccc(/C=C/c2ccc([N+](=O)[O-])cc2S(=O)(=O)O)c(S(=O)(=O)O)c1`, the outcome in experiment [1] was inactive. In addition, the Potency result in experiment [2] is “inactive”.

Take `CC(c1cc2ccccc2s1)N(O)C(N)=O` (stereo unspecified): the outcome in experiment [1] was inactive. For the same compound, in experiment [2], the Potency was 20 µM (active).

Turning to `CC(C)(N)CO`, the outcome in experiment [1] was inactive. Moreover, in experiment [2], the Potency result is “inactive”.

On to `CC(=O)CC(=O)Nc1ccccc1`, for which the compound was called inactive in experiment [1]. Also, the Potency entry in experiment [2] is “inactive”.

As to `c1ccc(OCCOc2ccccc2)cc1`, the compound was classed as inactive in experiment [1]. The Potency entry in experiment [2] was “inactive”.

For `CCCCCC(N)=O`, in experiment [1], the compound was classed as inactive. Also, in experiment [2], the Potency result is “inactive”.

As for `CCCCC(CC)COC(=O)CCCCC(=O)OCC(CC)CCCC` (stereo unspecified), in experiment [1], the compound was called inactive. Besides, in experiment [2], the Potency entry was “inactive”.

Consider `Fc1ccc(Br)cc1`, for which the outcome in experiment [1] was inactive. Moreover, the Potency result in experiment [2] is “inactive”.

On to `CCCCOC(=O)COc1ccc(Cl)cc1Cl`, for which the Potency entry in experiment [2] was “inactive”.

As to `C[Si](O[Si](C)(C)C)O[Si](C)(C)C`, the call in experiment [1] was inactive. The Potency entry in experiment [2] was “inactive”.

Take `C/C=C1/CC2C=CC1C2` (stereo unspecified): in experiment [1], the compound was called inactive. In addition, the Potency entry in experiment [2] is “inactive and 31.7 µM (active)”.

Turning to `CCCCCCCC(=O)OC`, the outcome in experiment [1] was inactive. The Potency result in experiment [2] is “inactive”.

As for `CC1CCC(C(C)C)C(O)C1` (stereo unspecified), the call in experiment [1] was inactive. The Potency result in experiment [2] is “inactive”.

`CCCCCCCCCCCCc1ccccc1`: in experiment [2], the Potency result was “inactive”.

For `N[C@@H](Cc1cc(I)c(Oc2cc(I)c(O)c(I)c2)c(I)c1)C(=O)O`, the compound was classed as inactive in experiment [1]. Besides, the Potency result in experiment [2] is “inactive”.

For `CC(=O)Nc1cccc(O)c1`, in experiment [1], the outcome was inactive. For the same compound, the Potency result in experiment [2] was “inactive”.

As for `O=C(O)c1cc(C(=O)O)cc(S(=O)(=O)O)c1`, in experiment [1], the result was inactive. Further, in experiment [2], the Potency result was “inactive”.

For `O=C(O)c1cc(O)c(O)c(O)c1`, in experiment [1], the compound was called inactive. Besides, the Potency entry in experiment [2] was “inactive”.

For `CCCCCC/C(C=O)=C\c1ccccc1`, the call in experiment [1] was inactive. The Potency entry in experiment [2] was “inactive”.

`CCCCN(CCCC)CCCC`: the result in experiment [1] was inactive. Besides, the Potency entry in experiment [2] is “inactive”.

On to `C=CCNC(N)=S`, for which, in experiment [1], the compound was called inactive. Also, in experiment [2], the Potency entry was “inactive”.

As to `O=C1CCC(N2C(=O)c3ccccc3C2=O)C(=O)N1` (stereo unspecified), the call in experiment [1] was inactive. In experiment [2], the Potency entry was “inactive”.

For `CC(=O)Nc1ccccc1`, the outcome in experiment [1] was inactive. Besides, the Potency result in experiment [2] is “inactive”.

Take `CCN(CC)c1ccc(C(=O)c2ccccc2C(=O)O)c(O)c1`: in experiment [1], the compound was called inactive. Moreover, the Potency entry in experiment [2] was “inactive”.

`c1ccc2c(c1)ccc1ccccc12`: in experiment [1], the call was inactive. Also, the Potency result in experiment [2] was “inactive”.

With `CC(=O)OCC(=O)[C@@]12N=C(C)O[C@@H]1C[C@H]1[C@@H]3CCC4=CC(=O)C=C[C@]4(C)[C@H]3[C@@H](O)C[C@@]12C`, the outcome in experiment [1] was inactive. The Potency result in experiment [2] was “inactive”.

With `CCCCCCCCCCCCCCCO`, in experiment [1], the call was inactive. Also, the Potency entry in experiment [2] is “inactive”.

For `OC[C@H]1O[C@@](CO)(O[C@H]2O[C@H](CO)[C@@H](O)[C@H](O)[C@H]2O)[C@@H](O)[C@@H]1O`, the result in experiment [1] was inactive. The Potency entry in experiment [2] is “inactive”.

With `COc1ccc(NC(C)=O)cc1N`, in experiment [1], the call was inactive. Also, the Potency entry in experiment [2] is “inactive”.

Consider `O=C=NCCCCCCN=C=O`, for which the outcome in experiment [1] was inactive. Moreover, the Potency result in experiment [2] is “inactive”.

Take `CC(C)(C)[C@@H](O)[C@@H](Cc1ccc(Cl)cc1)n1cncn1`: in experiment [1], the compound was classed as inactive. The Potency in experiment [2] was 112 nM (active) and 200 nM (active).

On to `ON=C1CCCCC1`, for which, in experiment [1], the result was inactive. Besides, the Potency entry in experiment [2] was “inactive”.

Consider `Cc1cccc(O)c1`, for which the result in experiment [1] was inactive. For the same compound, the Potency result in experiment [2] was “inactive”.

Turning to `O=C(O)c1ccc2c(c1)C(=O)OC2=O`, the outcome in experiment [1] was inactive. Also, the Potency entry in experiment [2] is “inactive”.

With `CCCCCCOCCO`, the call in experiment [1] was inactive. Further, the Potency entry in experiment [2] is “inactive”.

Take `O=C(OCCOCCOC(=O)c1ccccc1)c1ccccc1`: in experiment [1], the result was inactive. Also, the Potency result in experiment [2] is “inactive”.

For the compound `CC1=CCC2CC1C2(C)C` (stereo unspecified), the compound was classed as inactive in experiment [1]. The Potency result in experiment [2] is “inactive”.

Take `CCCCCCCCCCCCCCO`: the compound was classed as inactive in experiment [1]. In addition, the Potency entry in experiment [2] was “inactive”.

`Cc1cc(C)c(C)cc1C`: the outcome in experiment [1] was inactive. In addition, in experiment [2], the Potency entry is “inactive”.

Source of the values: PubChem BioAssay (Tox21).
